Results: PubChem BioAssay AID720690 (Broad Institute, 2013)
Entries with a potency or affinity are not part of this list. The source made the active and inactive calls.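 Rule for the calls: active = every repeat run showing a signal drop whose fitted half-maximal concentration is at most twice the top tested concentration; inconclusive = repeat runs disagree, or flat partial drop, or poor fit; inactive = the rest.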

Test: HEK293T cytotoxicity, dose response, cytotoxicity control for miR-122 modulator project, cell-based, activator set, cherry-pick (AID 720690)
Conditions: HEK293T viability, CellTiter-Glo luminescence, 48 h; series mostly up to 26 µM

| Structure (SMILES) | outcome |
| --- | --- |
| COCC(=O)Nc1ccc2c(c1)C(=O)N(C)[C@@H]1CC[C@@H](CC(=O)NC3Cc4ccccc4C3)O[C@@H]1CO2 | inactive |
| CCCCC(=O)OCC(=O)c1[nH]c(C)c(C(=O)OCC)c1C | inactive |
| C[C@@H]1CN([C@H](C)CO)S(=O)(=O)c2ccc(/C=C/c3ccccc3)cc2O[C@@H]1CN(C)C(=O)c1cccnc1 | inactive |
| C[C@@H]1CN([C@H](C)CO)C(=O)c2cc(NC(=O)Nc3ccc(C(F)(F)F)cc3)ccc2O[C@@H]1CN(C)CC1CCCCC1 | inactive |
| CO[C@@H]1CN(C)C(=O)c2ccc(NS(=O)(=O)c3cccc(F)c3)cc2OC[C@@H](C)NC[C@H]1C | inactive |
| CN1C(=O)c2cc(NC(=O)c3cccc(F)c3)ccc2OC[C@@H]2O[C@H](CC(=O)O)CC[C@H]21 | inactive |
| Cc1cc(CN(C)C(=O)c2cc(COc3ccc4ncccc4c3)on2)on1 | inactive |
| c1ccc(CCCNCCCn2cnc3c(OCc4ccccc4)ncnc32)cc1 | inactive |
| CN(C)CCCN(C(=O)CCc1ccccc1)c1nc2ccc(Br)cc2s1 | inactive |
| CC(C)C(=O)Nc1ccc2c(c1)C(=O)N(C)[C@H]1CC[C@H](CC(=O)Nc3cccc(F)c3)O[C@@H]1CO2 | inactive |
| CO[C@@H]1CN(C)C(=O)c2ccc(NC(=O)c3nc4ccccc4s3)cc2OC[C@H](C)N(Cc2cccnc2)C[C@H]1C | inactive |
| CC(=O)N(C[C@@H]1N[C@@H](CO)[C@H]1c1ccc(-c2ccccc2)cc1)C(C)C | inactive |
| CCN(CC)CCOc1cccc(C(C)C)c1 | inactive |
| CN1C(=O)c2cc(NC(=O)c3cccc(C(F)(F)F)c3)ccc2OC[C@@H]2O[C@@H](CC(=O)NCCN3CCCC3)CC[C@@H]21 | inactive |
